High-throughput results: PubChem BioAssay, several laboratories
An excerpt weighted towards active compounds, which were near 1.8% of everything screened.
TLR9-MyD88 block – inhibitors of TLR9-MyD88 association in cells, primary screen, cell-based, CHO, BLA complementation, fluorescence. Toll-like receptor 9 (Homo sapiens) + Myeloid differentiation primary response protein …. CCF4 FRET ratio. inhibition, % at 4.98 µM. actives 0.21% (n = 340,000). AID 504734, 2011;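 active = inhibition above the mean over all tested compounds plus 3 SD, cut at about 21% in these data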;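 note: 0% = DMSO only wells and 100% = clavulanate BLA inhibitor control wells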
Mcl1 Noxa PPI – Mcl-1/Noxa binding inhibitors, primary screen, biochemical, TR-FRET, 1536-well. Induced myeloid leukemia cell differentiation protein Mcl-1 (Homo sapiens), Q07820. TR-FRET Mcl-1/Noxa peptide binding, 2 h. inhibition, % at 21.7 µM. actives 1.5% (n = 220,000). AID 1022, 2008;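 active = compounds that cut the protein-peptide binding signal by more than 50% relative to plate controls in a single-dose test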;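 note: His-tagged Mcl-1 with rhodamine Noxa BH3 peptide and terbium anti-His antibody; 0% = Mcl-1 plus Noxa peptide wells and 100% = peptide-only wells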
TLR4-MyD88 BLA – inhibitors of TLR4-MyD88 association in cells, primary screen, cell-based, HeLa CL3-4, BLA complementation, FRET ratio. inhibition, % at 8.4 µM. HeLa CL3-4 TLR4/MyD88 BLA complementation. Toll-like receptor 4 (Homo sapiens) + Myeloid differentiation primary response protein …. actives 0.18% (n = 200,000); in the data active = inhibition above about 25%;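 note: 0% = vehicle and 100% = reference inhibitor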
Mcl1 Bid PPI – Mcl-1/Bid binding inhibitors, primary screen, biochemical, TR-FRET, 1536-well. Induced myeloid leukemia cell differentiation protein Mcl-1 (Homo sapiens), Q07820. inhibition, % at 21.7 µM. AID 1021, 2008. actives 0.97% (n = 220,000). TR-FRET Mcl-1/Bid-Dy647 peptide binding;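 active = compounds that cut the binding signal by more than half at the single screening dose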;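 note: His-tagged Mcl-1 with europium anti-His antibody binding Bid BH3 peptide; 0% = Mcl-1 plus peptide wells and 100% = peptide-only wells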
Mcl-1 Bim block – inhibitors of Bim peptide binding to Mcl-1, primary screen, biochemical, bead-based flow cytometry, multiplex | actives 0.1% (n = 190,000) | inhibition, % at 10 µM | Induced myeloid leukemia cell differentiation protein Mcl-1 (Homo sapiens), Q07820 | Bim peptide-Mcl-1 binding | AID 1009, 2008; in the data active = inhibition above about 40%;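 note: 0% = no compound tracer wells and 100% = peptide blocker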
NOD2-RIPK2 inh – NOD2-RIPK2 binding disruptors in cells, primary screen, fluorescence, CHO cells, BLA complementation; Receptor-interacting serine/threonine-protein kinase 2 (Homo sapiens), O43353; CCF4 ratio; inhibition, % at 4.98 µM; actives 0.38% (n = 360,000); AID 624267, 2012; in the data active = inhibition above about 21%;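 note: 0% = vehicle only and 100% = reference blocker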
Target sequence (O43353 whole entry, looked up): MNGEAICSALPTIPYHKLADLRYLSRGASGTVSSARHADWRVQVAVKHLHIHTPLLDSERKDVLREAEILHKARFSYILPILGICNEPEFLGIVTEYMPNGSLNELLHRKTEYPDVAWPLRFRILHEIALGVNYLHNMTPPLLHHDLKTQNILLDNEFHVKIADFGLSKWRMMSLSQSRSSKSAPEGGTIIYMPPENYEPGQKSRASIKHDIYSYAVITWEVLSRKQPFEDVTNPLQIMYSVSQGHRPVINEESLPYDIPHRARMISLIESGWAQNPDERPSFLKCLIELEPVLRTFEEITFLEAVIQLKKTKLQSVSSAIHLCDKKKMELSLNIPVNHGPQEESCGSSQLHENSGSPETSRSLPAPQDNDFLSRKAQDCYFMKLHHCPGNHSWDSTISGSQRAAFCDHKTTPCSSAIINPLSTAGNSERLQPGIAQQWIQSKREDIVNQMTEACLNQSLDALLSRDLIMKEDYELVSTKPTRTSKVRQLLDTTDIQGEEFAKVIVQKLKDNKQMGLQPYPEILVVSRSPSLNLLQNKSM
Active calls of the source: *; nt = no result shown.

SMILES	TLR9-MyD88 block	Mcl1 Noxa PPI	TLR4-MyD88 BLA	Mcl1 Bid PPI	Mcl-1 Bim block	NOD2-RIPK2 inh
Cn1c(SCC(=O)Nc2ccc3nc(SCC(=O)N4CCCC4)sc3c2)nnc1-c1ccccc1	nt	97*	-16	35	-8	nt
COc1ccc(O)c(-c2cn[nH]c2-c2cccs2)c1	-3	55*	-14	-16	-1	-4
Cc1cc(NC(=O)CSc2nc(-c3ccc(F)cc3)cs2)no1	-8	86*	-11	-41	1	2
CCn1c(-c2ccccc2)c(C(=O)CCl)c2ccccc21	-18	-7	17	-15	0	0
CC1CCc2sc(C(=O)Nc3ccc(N4CCOCC4)cc3)cc2C1 (stereo not drawn)	-9	52*	-8	-28	0	4
CCOC(=O)c1c(NC(=O)COC(=O)Cn2c(C)nc3ccccc32)sc2c1CCCC2	-7	3	-4	56*	-149	-6
COc1cc(C#CC#CCN2CCCCC2)ccc1O	-1	51*	-3	8	-1	1
C#CCOCCOCCOCCNc1nc(N2CCN(C(=O)CCCCCCCCCCNC(=O)[C@H](CCCCN)n3cc(CCO)nn3)CC2)nc(N2CCN(C(=O)CCCCCCCCCCNC(=O)[C@H](CCCN=C(N)N)n3cc(C[C@@H](C)CC)nn3)CC2)n1	22*	nt	nt	nt	nt	20
CCCCC[C@H](O)/C=C/[C@H]1C=CC(=O)[C@@H]1C/C=C\CCCC(=O)O	nt	69*	-14	42	-3	nt
CCN(CC)c1ccc2cc(C(=O)c3cccs3)c(=O)oc2c1	nt	nt	nt	nt	nt	20
COC(=O)c1sc(N2C(=O)c3oc4ccccc4c(=O)c3C2c2cccc(O)c2)nc1C (stereo not drawn)	4	18	nt	58*	nt	2
COc1cc(O)c2c(c1)OC(c1ccc(O)cc1)CC2=O (stereo not drawn)	11	17	-11	1	-5	5
COC(=O)CSc1nc(N)c(C#N)c(-c2ccc(O)cc2)c1C#N	-5	39	nt	57*	nt	-14
S=c1[nH]nc(-c2ccccc2)n1/N=C/c1ccc(-c2ccccc2Cl)o1	4	64*	3	34	-3	1
COc1ccc(N/C(=C(/C(Cl)=C(Cl)Cl)[N+](=O)[O-])n2nnc3ccccc32)cc1	nt	43	-1	91*	0	nt
Cn1cc(Br)c(C(=O)N/N=C/c2cc3c(cc2Cl)OCO3)n1	-12	nt	nt	nt	nt	-2
NS(=O)(=O)c1ccc(NC(=S)NC(=O)c2cccs2)cc1	-10	1	nt	-42	nt	4
CCN1/C(=C/C=C/c2sc3ccccc3[n+]2CC)Sc2ccccc21	-8	nt	nt	nt	nt	4
COC(=O)CCCC(=O)N1CCC(CCC(=O)NCc2ccc(F)cc2)CC1	-4	nt	nt	nt	nt	-10
COc1cccc(C(=O)NN2CC(O)=C(c3nc(C)cs3)C2=N)c1	-1	-6	nt	-34	nt	5
Cc1nn(-c2ccccc2)c(C)c1NC(=O)COc1ccc(C#N)cc1	-1	8	-11	-5	-6	-12
Cn1c(N)c(C(=O)CSc2nnnn2-c2ccccc2)c(=O)n(C)c1=O	0	-8	nt	-6	nt	3
CCC[C@H](N[C@@H](C)C(=O)N1[C@H](C(=O)O)C[C@@H]2CCCC[C@@H]21)C(=O)OCC	5	nt	nt	nt	nt	-6
COc1cccc(-n2nnc3c(=O)n(CC(=O)Nc4ccccc4C)cnc32)c1	-11	-14	3	-24	4	-15
Fc1cccc(Cc2c(-c3ccco3)nc3c4ccccc4ccn23)c1	nt	nt	nt	nt	nt	4
SMILES	TLR9-MyD88 block	Mcl1 Noxa PPI	TLR4-MyD88 BLA	Mcl1 Bid PPI	Mcl-1 Bim block	NOD2-RIPK2 inh
Cc1cc2c(C)c(C)c(=O)[nH]c2cc1N	-3	55*	-12	-20	-4	1
C#CCOCCOCCOCCNc1nc(N2CCN(C(=O)CCCCCCCCCCNC(=O)[C@H](CCCCN)n3cc(CCO)nn3)CC2)nc(N2CCN(C(=O)CCCCCCCCCCNC(=O)[C@H](CCCCN)n3cc(CCO)nn3)CC2)n1	-7	nt	nt	nt	nt	8
CC(C)(C)OC(=O)N1CCc2onc(-c3ccc(Cl)cc3)c2C1=O	14	nt	nt	nt	nt	7
Cc1ccc(Nc2nnc(SCC(=O)NCc3ccco3)s2)cc1	10	53*	16	-73	-3	-5
Cc1cc(/C=N/NC(=O)COc2cccc3cccnc23)c(C)n1-c1ccc(O)cc1	-1	72*	-2	-10	-1	9
O=C(/C=C/[C@H]1O[C@@H](n2ccc(=O)[nH]c2=O)[C@H](O)[C@@H]1O)NC1CCN(Cc2ccccc2)C1 (stereo partly drawn)	nt	nt	nt	nt	nt	-10
O=C(CCn1c(=O)oc2ccc(Cl)cc21)N1CCN(c2ccccc2)CC1	-2	nt	nt	nt	nt	12
CN(C)c1nc(NNC(=O)c2ccccc2)nc(N(C)C)n1	4	nt	nt	nt	nt	-22
N#CCCN(C(=O)COC(=O)C1CCN(S(=O)(=O)c2ccccc2C(F)(F)F)CC1)c1ccccc1	-12	nt	nt	nt	nt	-3
Cc1ccc(NCc2ccccc2O)cc1C	3	17	2	-43	-1	4
CCOc1cnn(Cc2ccccc2)c(=O)c1SCc1ccccc1	-6	70*	11	-25	-3	-4
O=C(CSc1nc2ccccc2s1)Nc1cc(S(=O)(=O)N2CCOCC2)ccc1O	2	105*	4	32	13	-18
CNc1ccc(/C=C(\C#N)c2ccccn2)cc1[N+](=O)[O-]	-16	64*	-20	39	-1	-7
COc1cccc(-c2csc(N3CCN(C(=S)Nc4cccc(Cl)c4)CC3)n2)c1	4	-5	9	89*	0	-2
Nc1nn2c(-c3ccccc3)cc(=O)[nH]c2c1N=Nc1ccc(O)cc1	-4	37	-35	80*	6	-5
O=C1NC(=S)S/C1=C\C=C\c1ccc([N+](=O)[O-])o1	-5	103*	nt	21	nt	2
O=C(COC(=O)CC(NC(=O)c1ccccc1Cl)c1ccccc1)Nc1cccc(F)c1 (stereo not drawn)	-12	-3	1	72*	-4	1
CC1=C(Nc2ccc(C(=O)O)cc2)C(=O)c2ccccc2C1=O	-3	nt	nt	nt	nt	0
Cc1ccc(OCC(=O)Nc2ccc(N3CCCC3)cc2)cc1C	3	81*	-17	-7	1	-9
Cc1cc(O)c(C=O)c2c1C(=O)Oc1c(CO)c(O)c3c(c1O2)C(O)OC3=O (stereo not drawn)	-2	53*	-11	40	1	-31
